Screens deposited in PubChem by National Center for Advancing Translational Sciences (NCATS).
HT1080-NT tox: kills 2HG-producing HT-1080-NT fibrosarcoma cells; HT-1080-NT fibrosarcoma viability, CellTiter-Glo ATP luminescence, 48 h; Potency, µM (series often up to 46.1 µM), for inactives: at the top dose activity, negative = less viability, hits mostly cytotoxic; 360,000 tested, 1.6% active; AID 686970;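 further: NT is the 2HG producing partner of a matched IDH1 knockdown line; 0% = DMSO-treated cells and -100% = media-only wells without cells; nearly all actives have a fitted effect of over 55% in size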
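HT-1080-NT; 750 cells/well; 5% FBS RPMI; 48 h compound, 37 degrees C; CellTiter-Glo luminescence; curve fitting and curve-class assignment.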
HT1080 IDH1KD tx: HT-1080 IDH1 knockdown cell toxicity (counter line); HT-1080 IDH1 knockdown viability, ATP luminescence, 48 h; Potency, µM (highest dose often 46.1 µM), without a hit: top-dose activity, negative = toxicity, hits mostly cytotoxic; 360,000 tested, 2% active; AID 686971;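 further: 0% = DMSO wells and -100% = cell-free medium wells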
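Assay cells: HT-1080 with IDH1 knockdown, 750 per well, RPMI/5% FBS. Exposure: 48 h at 37 °C following 2 h pre-incubation. Read: CellTiter-Glo luminescence; fitted concentration-response, curve class assigned.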
KB-V1 cytotox: KB-V1 MDR subline cytotoxicity | KB-V1 MDR cells viability, CellTiter-Glo, 72 h | Potency, µM (titrated, usually from 46.1 µM), actives largely listed as cytotoxic | 400,000 tested, 3.4% active; further: on the % scale 0 is the no-effect control and ±100 the full control effect; nearly all actives have a fitted effect of over 60% in size
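Following 72 h at 37 degrees C with compound, KB-V1 cell viability was read by CellTiter-Glo luminescence, medium being phenol-red-free DMEM plus 10% FBS; concentration-response parameters came from normalized, curve-fitted qHTS data.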
KB-3-1 cytotox: kills parental KB-3-1 adenocarcinoma cells; KB-3-1 viability, CellTiter-Glo ATP luminescence, 72 h; 400,000 tested, 1.4% active; Potency, µM (titrated, usually from 46.1 µM), actives largely listed as cytotoxic; further: on the % scale 0 is the no-effect control and ±100 the full control effect; nearly all actives have a fitted effect of over 60% in size
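Parental KB-3-1 adenocarcinoma cells in phenol-red-free DMEM with 10% FBS were pin-treated with compounds at several concentrations, incubated 72 h at 37 °C, and viability read by CellTiter-Glo luminescence; concentration-effect curves were fitted after normalization.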
SW480 rerep: inducers of DNA re-replication in SW480 colon cancer cells; SW480 DNA re-replication, Hoechst DNA content imaging, 48 h; Potency, µM (highest dose often 46.1 µM), inactives show at the top dose re-replication activation, usual class: activators; 340,000 tested, 1.8% active; AID 624297; further: % of control where 0% means no effect; nearly all actives have a fitted effect of over 55% in size
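Readout is total intensity of Hoechst-stained nuclei, excited at 405 nm and collected at 500-530 nm. Compound treatment lasted 48 hr at 37 C in 5% CO2 before staining.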
MCF10A rerep: induces DNA re-replication in MCF 10a normal breast cells | MCF 10A DNA re-replication, Hoechst nuclear intensity, 48 h | Potency, µM (top dose mostly 46.1 µM), without a hit: top-dose activity, positive = re-replication, usual class: activators | 350,000 tested, 2.9% active | AID 624296; further: % of control where 0% means no effect; nearly all actives have a fitted effect of over 50% in size
The depositor's hits bear a star; i = inactive; ? = inconclusive; · = no result given; ! = a repeat was not active; [ ] = remark or other dose. Most compounds without a hit are left out; they make up all but 7.9% or so of the library. The call rests on the fitted dose curve; in most records, active means well fitted curve in the direction sought with a large enough effect; inconclusive means small, poorly fitted or top-dose-only effect, or another doubt; inactive means no such curve, though single readings can be large; an effect the other way counts as inactive or inconclusive. Potency means the concentration at half of the fitted maximal effect.

SMILES | HT1080-NT tox | HT1080 IDH1KD tx | KB-V1 cytotox | KB-3-1 cytotox | SW480 rerep | MCF10A rerep
CCOC(=O)c1c(NC(=O)CSc2nnnn2C)sc(C)c1-c1ccc(C)cc1 | ? | 8.91µM* | 13µM* | ? | 16.7% | ?
COc1cc2nc(N3CCCN(C)CC3)nc(NC3CCN(C)CC3)c2cc1OC | -8.5% | -11.1% | · | · | · | ·
COc1ccc(Cl)cc1C(=O)NNC(=O)c1cc2ccccc2o1 | 10.8% | 0.0% | i | i | 0.9% | -3.0%
COc1cc(C2c3c(-c4cc(C)ccc4O)n[nH]c3C(=O)N2CCCO)ccc1OCCC(C)C (stereo not given) | · | · | i | i | · | ·
O=C(CC(=O)N/N=C/c1ccc(C(=O)O)cc1)NCCc1ccccc1 | 8.2% | 5.0% | i | i | -6.3% | 0.5%
CC1=NN(C(=O)c2ccc(Cn3nc(C)cc3C)o2)C(O)(C(F)(F)F)C1 (stereo not given) | 7.08µM* | 6.31µM* | i | i | 3.66µM* | 2.31µM*
CC1CCN(Cc2c(C(=O)N/N=C/c3ccccc3O)nnn2-c2nonc2N)CC1 | ? | 5.17µM* | ? | 5.17µM* | 6.2% | -8.0%
Cn1nc([N+](=O)[O-])nc1Sc1cccc2cccnc12 | -20.9% | -11.9% | ? | i | -1.3% | 1.4%
Cc1ccc(S(=O)(=O)c2nc(Nc3ccccc3N3CCOCC3)sc2Cl)cc1 | 20.1% | 7.1% | 10.3µM* | i | 4.9% | 12.6%
Cc1cc(C(=O)CSc2nnc(-c3ccccc3)n2C)c(C)n1C | -1.9% | 17.0% | 7.31µM* | i | -8.2% | -0.7%
COc1cccc(C2c3cc4c(cc3OC(N3CCCC3)C2C)OCO4)c1O (stereo not given) | ? | ? | 8.2µM* | 20.6µM* | ? | ?
N#CCCCc1cn(-c2nc3ccccc3s2)nn1 | 7.5% | 8.4% | ? | i | · | ·
CCN(CC)C(=O)c1sc2nc(-c3ccc(OC)cc3)cn2c1C | -1.4% | 0.5% | 3.66µM* | i | -0.6% | 0.0%
CC1(C)CC(=O)C(CC(=O)c2ccccc2)=C(NN=C(N)N)C1 | -2.8% | 5.2% | i | i | · | ·
Cc1oc(-c2cc(Cl)cc(Cl)c2)cc1C(=O)NCCc1ccccc1 | -10.2% | -0.8% | ? | i | -3.2% | 14.6µM*
Cc1ccc(/C=N/NC(=O)c2ccc(Br)o2)s1 | -6.1% | -4.5% | i | i | ? | 6.6%
CCN(CC)CCNC(=O)Cn1nc(Cc2ccncc2)c2ccccc2c1=O | 7.5% | 3.6% | ? | i | -22.5% | -3.4%
CS(=O)(=O)c1ccc(S(=O)CC(=O)Oc2ccc(Cl)cc2)c([N+](=O)[O-])c1 (stereo not given) | 23.1µM* | 18.4µM* | ? | 20.6µM* | 6.51µM* | 4.61µM*
CC(SC#N)C(=O)C12CC3CC(CC(C3)C1)C2 (stereo not given) | ? | 16.4µM* | i | 20.6µM* | ? | 18.4µM*
O=C(Cc1sc(-c2ccccc2)nc1-c1ccccc1)Nc1ccccc1 | -19.6% | -15.0% | i | i | 3.5% | ?
CCC(=O)N1N=C(c2cccs2)CC1c1ccc(C)cc1 (stereo not given) | 7.2% | 7.4% | i | i | -61.4% | -3.5%
O=C(Nc1nc2c(s1)CCCC2)c1cc(-c2ccccc2)nc2ccccc12 | 8.9% | -0.5% | 13µM* | i | · | 7.9%
COc1ccc(-c2noc(-c3cccnc3N3CCN(c4ccc(OC)cc4)CC3)n2)cc1 | · | · | i | i | · | ·
C/C=C/Cn1c(SCc2ccccc2)nc2c1c(=O)[nH]c(=O)n2C | -15.5% | -11.1% | 2.91µM* | i | -1.9% | 4.3%
O=C(CNS(=O)(=O)c1ccc(F)cc1)N1CCN(c2ccc(F)cc2)CC1 | -4.8% | -1.5% | i | i | 0.3% | -1.4%
SMILES | HT1080-NT tox | HT1080 IDH1KD tx | KB-V1 cytotox | KB-3-1 cytotox | SW480 rerep | MCF10A rerep
CC(C)c1ccc(NC(=O)C2CCN(C(=O)[C@@H]3Cc4ccccc4CN3)CC2)cc1 | -15.7% | -28.1% | i | i | 18.4µM* | ?
Cc1ccc(C)c(OCC(=O)NNC(=O)CCN2CCN(c3ccccc3)CC2)c1 | 0.1% | -9.0% | 20.6µM* | i | 4.5% | -2.2%
O=C(N1CCCCC1)N1CCN(S(=O)(=O)c2ccccc2)CC1 | 0.9% | 1.4% | i | ? | 3.3% | -2.8%
CCOCCOC(=O)c1[nH]c2c(c1C)C(=O)CC(c1cc(OC)c(OC)c(OC)c1)C2 (stereo not given) | -16.0% | -22.3% | i | ? | 3.3% | -21.6%
CCNC(=O)c1ccc(CSc2nc3cccnc3n2Cc2ccc(OC)cc2)cc1 | · | · | ? | i | · | ·
Cn1c(SCC(=O)NCc2ccco2)nnc1-c1ccc(NC(=O)c2ccccc2)cc1 | · | · | i | i | · | ·
COc1ccc(NC(=O)CC2C(=O)N(c3cccc(OC)c3)C(=O)N2CCc2cccs2)cc1 (stereo not given) | · | · | i | i | · | ·
Cc1[nH]c2ccccc2c1C(=O)COC(=O)C1CC(O)CN1S(=O)(=O)c1ccc(Cl)cc1 (stereo not given) | -27.1% | ? | i | i | -3.0% | -5.2%
O=C1[C@@H](Oc2ccccc2)[C@@H](c2ccncc2)N1c1ccncc1 | -0.7% | -0.6% | i | i | -61.8% | 0.184µM*
CCCCc1c(-c2ccccc2OC)ncn1CCc1cccc(OC)c1 | 18.4µM* | 16.4µM* | 11.6µM* | ? | · | ·
Cc1ccc(S(=O)(=O)NC(Cc2ccccc2)C(=O)O)cc1C (stereo not given) | 9.7% | 18.2% | i | i | -2.3% | -16.1%
COCc1nc2ccccc2n1Cc1cccc(C)c1 | -2.9% | -3.3% | 16.4µM*! | i | -5.9% | -1.4%
O=c1[nH]c2cc3c(cc2cc1C(c1nnnn1Cc1ccccc1)N1CCCc2ccccc21)OCO3 (stereo not given) | -26.6%[9.24 µM] | ? | i | ? | 16.6% | 3.66µM*
Cc1ccn2c(=O)nc(SCC(=O)c3ccccc3)nc2c1 | -0.1% | 1.6% | i | i | -6.3% | 0.7%
COc1cccc(/C=C/C(=O)NNC(=O)CCN2CCN(Cc3ccccc3)CC2)c1 | -12.0% | -20.9% | i | 23.1µM* | 3.66µM* | ?
CCOC(=O)c1c(Nc2cccc(C(=O)OC)c2)nnc(-c2ccccc2)c1-c1ccccc1 | · | · | 13µM* | i | · | ·
